The values below come from PubChem BioAssay (Tox21).

Calls of active or inactive are those of the source. The call rests on the fitted dose curve; in most records, active means well fitted curve in the direction sought with a large enough effect in the repeat runs; inconclusive means weak or mixed curves; inactive means flat fitted curve, though single readings scatter.
On the % scale 0 is the no-effect control and ±100 the full control effect.

This test in a line: qHTS assay to test for compound auto fluorescence at 535 nm (green) in HEK293 cell free culture (AID 720682). The conditions noted are these: cell-free medium, green autofluorescence 485/535 nm, stronger effect = higher value; series mostly up to 91.3 µM; activity change: at the top concentration. The text has this:
U.S. Tox21 Program National Center for Advancing Translational Sciences [NCATS] NIH Chemical Genomics Center [NCGC] U.S. Environmental Protection Agency [EPA] National Institutes of Environmental Health Sciences [NIEHS] National Toxicology Program [NTP] U.S. Food and Drug Administration [FDA] Tox21 Assay Overview: Compound auto fluorescence often interferes with screening of the compound library against various biological targets and signaling pathways. Some of these compounds may have fluorophoric properties. Such properties may interfere with the assay outputs resulting in false positives and/or negatives. To decrease such complications and ensure the compound activities are relevant in terms of biological response, the Tox21 10K compound library was screened for auto fluorescence. From the fluorophores used as reporter signals in our screening assays, the auto fluorescence equivalencies of compounds against three fluorophores have been evaluated: Triamterene, Fluorescein and Rose Bengal sodium for blue, green and red fluorescence, respectively. The fluorescence intensities were measured using Excitation/Emission wavelengths at 405/460nm, 485/535nm and 540/590nm for blue, green and red labels, respectively. This assay includes the green fluorescence data.
Tox21 Assay Protocol Summary: 5 uL of culture medium (DMEM containing 10% FBS) per well was dispensed into black wall/clear bottom 1536-well plates using a Multidrop Combi Dispenser (ThermoFisher Scientific, Waltham, MA). After 23 nL compound or DMSO vehicle was transferred into assay plate by a pintool work station (Kalypsys, San Diego, CA), fluorescence intensities in the assay plates were measured by an Envision (PerkinElmer, Shelton, CT) plate reader using three labels for measuring blue, green and red fluorescence at […] 460, 535 and 590nm respectively.
Turning to `CCCCCCCCCCCCCCCCC(=O)O`, the “activity change” value is 0.133% [at 46 µM] (inactive).

On to `O=c1[nH][nH]c2ccccc12`, for which the “activity change” value was 0.0312% [at 95.7 µM] (inactive).

Regarding `O=C1c2ccccc2C(=O)c2c1ccc(O)c2O`, the “activity change” value is 0.066% [at 46 µM] (inactive).

Regarding `CC(C)CCCCCCCOC(=O)c1ccc(C(=O)OCCCCCCCC(C)C)c(C(=O)OCCCCCCCC(C)C)c1`, the “activity change” value is -0.0819% (inactive).

`CC(C(=O)O)c1ccc2c(c1)Cc1cccnc1O2` (stereo not given): the “activity change” value is 0.0633% [at 46 µM] (inactive).

On to `C=CCCC`, for which the “activity change” value was -0.0224% [at 95.7 µM] (inactive).

Take `CC(C)(C)N`: the “activity change” value was 0.101% (inactive).

On to `O=C(Cl)c1cc(Cl)cc(Cl)c1`, for which the “activity change” value is -0.131% [at 95.7 µM] (inactive).

`O=C1C=CCCC1`: the “activity change” value was -0.0168% (inactive).

Turning to `COc1ccc(C(=O)c2ccc(C)cc2)c(O)c1`, the compound was called inactive.

Take `CS(C)=O`: the “activity change” value was -0.0051% (inactive).

Turning to `CC(=O)Nc1ccccc1O`, the “activity change” value is 0.105% (inactive).

Turning to `CCc1c(C)[nH]c2c1C(=O)C(CN1CCOCC1)CC2` (stereo not given), the activity change is 0.141% [at 18.6 µM] (inactive).

For `CC(=O)OCC(=O)[C@@]1(O)CC[C@H]2[C@@H]3CCC4=CC(=O)C=C[C@]4(C)[C@@]3(F)[C@@H](O)C[C@@]21C`, the activity change is 0.114% [at 18.6 µM] (inactive).

As to `C=CC(C)(O)CC/C=C(/C)CCC=C(C)C` (stereo not given), the “activity change” value is 0.0036% (inactive).

Turning to `CCC(C)C1N=C(C)C(C)S1` (stereo not given), the “activity change” value is 0.105% (inactive).

For the compound `C=C[Si]1(C)O[Si](C)(C=C)O[Si](C)(C=C)O[Si](C)(C=C)O1` (stereo not given), the “activity change” value was 0% (inactive).

For the compound `O=P(c1ccccc1)(c1ccccc1)c1ccccc1`, the “activity change” value is 0.0211% (inactive).

In the case of `O=C(O)c1cccnc1Nc1cccc(C(F)(F)F)c1`, the “activity change” value was -0.0552% [at 46 µM] (inactive).

For the compound `c1ccc(CCNc2nc(-c3ccccc3)cs2)cc1`, the “activity change” value was -0.178% [at 46 µM] (inactive).

On to `CCCCCCC/C=C/C=O`, for which the “activity change” value was -0.0278% (inactive).

Take `COC(=O)/C=C/C(C)=C\C=C\C(C)=C\C=C\C=C(C)\C=C\C=C(C)\C=C\C(=O)O`: the “activity change” value is 0.18% (inactive).

On to `O=C(O)c1ccncc1`, for which the “activity change” value is 0.151% [at 95.7 µM] (inactive).

With `COC(=O)c1cc(Cl)ccc1[N+](=O)[O-]`, the “activity change” value is -0.0085% (inactive).

For the compound `C[C@@H](O)[C@H]1C(=O)N2C(C(=O)O)=C(S[C@@H]3CN[C@H](CNS(N)(=O)=O)C3)[C@H](C)[C@H]12`, the “activity change” value was 0.0811% [at 46 µM] (inactive).

Turning to `Cc1c(N=C=O)cccc1N=C=O`, the “activity change” value is 0.0559% [at 95.7 µM] (inactive).

In the case of `O=C(O)COCC(=O)O`, the “activity change” value was 0.0937% (inactive).

As to `Cc1ccc(NC(=O)c2ccc(CN3CCN(C)CC3)cc2)cc1Nc1nccc(-c2cccnc2)n1`, the “activity change” value was -0.0126% [at 46 µM] (inactive).

Turning to `CC(C)(Cc1c[nH]c2ccccc12)NCC(O)COc1ccccc1C#N` (stereo not given), the “activity change” value is 0.0322% [at 46 µM] (inactive).

For `CC(C)CCCCCOC(=O)CS`, the “activity change” value is -0.0311% (inactive).

Regarding `CC(=O)Nc1ccn(C2COC(COC(=O)c3ccccc3)O2)c(=O)n1` (stereo not given), the “activity change” value was -0.0829% [at 46 µM] (inactive).

With `CC1=C(C)C(=O)C(C(CCCCCC(=O)O)c2ccccc2)=C(C)C1=O` (stereo not given), the “activity change” value is -0.0044% [at 46 µM] (inactive).

As for `Nc1ccc(F)cc1F`, the “activity change” value was -0.356% [at 95.7 µM] (inactive).

On to `Cc1c(-c2cccnc2)c2ccccc2n1CCCCC(=O)O`, for which the “activity change” value was 0.0463% (inactive).

Turning to `CC(C)=CCC/C(C)=C/C=N/O`, the “activity change” value is 0.0442% (inactive).

As to `Clc1nc2ccccc2nc1Cl`, the “activity change” value was -0.0036% [at 95.7 µM] (inactive).

With `CC(C)=CCCC(C)C=O` (stereo not given), the “activity change” value is -0.11% (inactive).

With `FC1(F)C(F)(F)C(F)(F)C2(F)C(F)(C1(F)F)C(F)(F)C(F)(F)C1(F)C(F)(F)C(F)(F)C(F)(F)C(F)(F)C12F` (stereo not given), the “activity change” value was 0.111% (inactive).

As to `Cc1cc(SC2=C(O)C[C@@](CCc3ccc(N)cc3)(C(C)C)OC2=O)c(C(C)(C)C)cc1CO`, the “activity change” value was -0.0284% (inactive).

As to `Cc1ccc2ccccc2c1[N+](=O)[O-]`, the “activity change” value is 0.0021% (inactive).
